Compound activity as filed in PubChem.
A selection: hits, their analogues and other compounds. The true share with any hit is near 10%.
ELG1 repair inh: qHTS screen for small molecules that inhibit ELG1-dependent DNA repair in human embryonic kidney (HEK293T) cells expressing luciferase-tagged ELG1; HEK293T ELG1-luciferase reporter, luminescence, 16 h; DNA damage induced by 5-fluorouridine; 2.3% of 330,000 active; Potency, µM (top dose mostly 46.1 µM), inactives show top-dose activity change, negative = inhibition, hits mostly inhibitors; further: on the % scale 0 is the no-effect control and ±100 the full control effect; nearly all actives have a fitted effect of over 55% in size
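Luminescence from the luciferase reporter, measured 30 min after ONE-Glo reagent at room temperature, was the read-out. Beforehand, 2,000 cells per well were exposed for 16 hr at 37 °C to 5-fluorouridine together with compound or vehicle.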
MCF10A rerep: A quantitative high throughput screen for small molecules that induce DNA re-replication in MCF 10a normal breast cells; MCF 10A DNA re-replication, Hoechst nuclear intensity, 48 h; Potency, µM (highest dose often 46.1 µM), for the others: at the top dose activity, positive = re-replication, usual class: activators; 2.9% of 350,000 active; further: % of control where 0% means no effect; nearly all actives have a fitted effect of over 50% in size
RORg inh: qHTS for inhibitors of ROR gamma transcriptional activity. Nuclear receptor ROR-gamma (Mus musculus), P51450. Drosophila S2 Gal4-RORgamma UAS-luciferase reporter, 20 h. 5.4% of 310,000 active. Potency, µM (series often up to 53.6 µM), for inactives: at the top dose activity change, negative = inhibition, actives largely listed as inhibitors; further: on the % scale 0 is the no-effect control and ±100 the full control effect; nearly all actives have a fitted effect of over 60% in size
Target sequence (P51450 whole entry, looked up, the tested form may be a part): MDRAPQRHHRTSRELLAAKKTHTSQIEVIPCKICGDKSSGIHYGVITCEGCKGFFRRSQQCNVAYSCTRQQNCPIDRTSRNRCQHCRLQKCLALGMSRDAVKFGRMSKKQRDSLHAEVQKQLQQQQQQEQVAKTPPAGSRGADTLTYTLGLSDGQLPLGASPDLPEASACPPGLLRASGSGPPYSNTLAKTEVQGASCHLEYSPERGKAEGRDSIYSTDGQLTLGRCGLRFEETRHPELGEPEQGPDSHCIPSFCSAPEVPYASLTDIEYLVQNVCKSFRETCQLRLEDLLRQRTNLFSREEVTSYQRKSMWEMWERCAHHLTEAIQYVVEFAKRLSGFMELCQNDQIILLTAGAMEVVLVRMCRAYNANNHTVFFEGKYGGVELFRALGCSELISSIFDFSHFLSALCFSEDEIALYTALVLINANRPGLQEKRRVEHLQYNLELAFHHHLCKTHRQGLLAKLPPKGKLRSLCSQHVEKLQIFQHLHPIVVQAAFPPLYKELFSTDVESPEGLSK
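Stable Schneider cell line, Gal4 DNA-binding domain fused to ROR gamma, UAS-luciferase. Cmpd 1 hr RT → CuSO4 700 uM final → 20 hr RT → luciferase reagent 10 min → luminescence.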
VP16 counter: VP16 counterscreen qHTS for inhibitors of ROR gamma transcriptional activity; Potency, µM (series often up to 53.6 µM), inactives show top-dose activity, negative = inhibition, hits mostly inhibitors; 3.5% of 310,000 active; Drosophila S2 Gal4-VP16 UAS-luciferase, luminescence, 20 h; AID 2546, 2010;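 further: Gal4-VP16 expression switched on by copper sulfate through the metallothionein promoter; on the % scale 0 is the no-effect control and ±100 the full control effect; nearly all actives have a fitted effect of over 50% in size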
SW480 rereplic: A quantitative high throughput screen for small molecules that induce DNA re-replication in SW480 colon adenocarcinoma cells; SW480 DNA re-replication, Hoechst DNA content imaging, 48 h; Potency, µM (series often up to 46.1 µM), for the others: at the highest dose re-replication activation, actives largely listed as activators; 1.8% of 340,000 active; further: % of control where 0% means no effect; nearly all actives have a fitted effect of over 55% in size
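Image-based DNA-content assay: after two days of treatment, nuclei were labelled with the DNA dye Hoechst and imaged, and hits were compounds raising the count of nuclei showing high fluorescence intensity.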
* = called active by the depositor; u = inconclusive; x = no result shown; [ ] = remark or other dose. The call rests on the fitted dose curve; in most records, active means well fitted curve in the direction sought with a large enough effect; inconclusive means small, poorly fitted or top-dose-only effect, or another doubt; inactive means no such curve, though single readings can be large; an effect the other way counts as inactive or inconclusive. Potency means the concentration at half of the fitted maximal effect.

SMILES | ELG1 repair inh | MCF10A rerep | RORg inh | VP16 counter | SW480 rereplic
COc1ccc(CN(C)C(=O)CCl)cc1 | 2% | u | u | u | u
Cc1ccc2c(CN3CCC(C(N)=O)CC3)cc(=O)oc2c1C | u | 0% | u | -30% | -10%
COc1ccccc1Nc1nc(NCc2ccco2)nc(N)c1[N+](=O)[O-] | 18µM* | 27% | 25% | -17% | -45%
COC(=O)c1ccc2nc(-c3cccc(N)c3)cn2c1 | u | -7% | 6.3µM* | 7.9µM* | -5%
CCCOc1cccc(C(=O)Nc2ccc(CN3CCOCC3)cc2)c1 | -2% | 21µM* | 44% | 14% | 28%
CCCCOC(=O)CCn1[nH]c(=O)c2ccccc2c1=O | -2% | -4% | 27% | u | 3%
COc1ccc(OC2CCN(S(=O)(=O)c3ccccc3)CC2)cc1 | -24% | 6% | 6% | -4% | -2%
c1ccc(CN2CCN(c3ncnc4c3[nH]c3ccccc34)CC2)cc1 | 15µM* | 21µM* | u | 16µM* | 1%
COc1cc(-c2nnc(CSc3nnc(N)s3)o2)cc(OC)c1OC | 4% | 2% | -14% | -26% | -3%
Cc1cccc(/C(N)=N/OC(=O)c2cccc3ccccc23)c1 | u | x | 1.1µM* | 5.6µM* | x
COc1ccc(CN2CC(=O)N(c3ccc(C)c(C)c3)C2=S)cc1OC | 16µM* | 11% | 5% | 6% | 6%
Cn1cccc1/C=N/n1c(-c2ccco2)n[nH]c1=S | -6% | 0% | 11µM* | -4% | 5%
COc1ccccc1N1CCN(C(=O)CCn2c(=O)[nH]c3ccccc3c2=O)CC1 | -15% | 0% | 22% | 2% | -8%
C[C@@H](CO)NC(=O)c1ccc2c3n(nc2c1)-c1ccccc1CO3 | u | 6% | 6.3µM* | u | -21%
O=c1cc(-c2ccccc2)oc2ccc(Cl)cc12 | x | -1% | x | x | 0%
CC(=O)Nc1cccc(NC(=O)CCNC(=O)c2ccc(Cl)cc2)c1 | 6% | -3% | -5% | 3% | -8%
COc1ccc(C2CC(c3cccs3)n3nc(N)nc3N2)cc1 (centres undefined) | 19% | u | u | 9% | u
CCCN(CCC)C(=O)c1cn(CC)c2ccc(S(=O)(=O)N3CCCCC3)cc2c1=O | 10% | 1% | 4% | 3% | 11%
CCn1c2ccc(C)cc2c2nnc(NN)nc21 | u | u | 1.6µM* | -7% | u
NC(=O)c1ccsc1NC(=O)CSc1nnc(NC2CC2)s1 | 11% | -8% | x | x | 1%
O=C(O)c1ccccc1N=Nc1ccc(O)cc1 | x | u | x | x | 1.2µM*
CCc1cccc(OCC(=O)Nc2cc(Cl)ccc2-n2cncn2)c1 | -24% | u | x | x | 4.6µM*
Cc1ccc2[nH]c3c(N4CCN(Cc5ccc6c(c5)OCO6)CC4)ncnc3c2c1 | 23µM* | x | u | 10µM* | x
Oc1c(Cl)cc(Cl)c2c1NCCC2 | 9% | u | 3.2µM* | 5µM* | u
